Active and inactive are the calls of the source. How the source made its calls: active means hit-call score of the fitted dose curve at least 0.9, where 1 is the maximum; inactive means score below 0.9.
Experiment: APR_HepG2_StressKinase_72hr: Apredica 72-hour HepG2 Assay for Stress Kinase (AID 2282921)
Conditions: HepG2 stress kinase (phospho-c-Jun) imaging, actives raise or lower the signal
Protocol: APR_HepG2_72hr is a cell-based, multiplexed-readout assay that uses HepG2, a human liver cell line, with measurements taken at 72 hours after chemical dosing in a 384-well plate.APR_HepG2_StressKinase_72hr is one of 10 assay component(s) measured or calculated from the APR_HepG2_72hr assay. It is designed to make measurements of enzyme activity, a form of enzyme reporter, as detected with fluorescence intensity signals by HCS Fluorescent Imaging technology.Data from the assay component APR_HepG2_StressKinase_72hr was analyzed into 1 assay endpoint. This assay endpoint, APR_HepG2_StressKinase_72hr, was analyzed with bidirectional fitting relative to DMSO as the negative control and baseline of activity. Using a type of enzyme reporter, measures of protein for gain or loss-of-signal activity can be used to understand the signaling at the pathway-level as they relate to the gene . Furthermore, this assay endpoint can be referred to as a primary readout, because this assay has produced multiple assay endpoints where this one serves a signaling function. To generalize the intended target to other relatable targets, this assay endpoint is annotated to the cell cycle intended target family, where the subfamily is stress response.
Cells were treated with dimethyl sulfoxide (DMSO) as a solvent control at a final concentration of 0.5% v/v or with compounds in DMSO with a resulting final DMSO concentration of 0.5% v/v. Compound treatment was done at concentrations of 0.39, 0.78, 1.56, 3.12, 6.24, 12.5, 25, 50, 100, and 200 uM in duplicate on each plate. Cells were treated with compounds for 1, 24, or 72 hr. Carbonyl […] m-chloro-phenylhydrazone (CCCP) and taxol were used as positive controls for mitochondrial function and cytoskeletal stability, respectively; DMSO served as the negative control for this experiment. Cells were fixed by the direct addition of 50 uL formaldehyde in Hank's Balanced Salt Solution (HBSS) to a final concentration of 3.7%. After incubation in the fixation medium for 30 min at room temperature (293-298 K), cells were rinsed twice with HBSS and treated with cell permeabilization buffer (16 uL of 0.5% Triton X-100) for 10 min at room temperature (293-298 K) before labeling. For mitochondrial membrane potential and mitochondrial measurements, pre-fixed cells were incubated with 50 uL of MitoTracker Red CMXRos (Invitrogen) at a concentration of 250 nM for 30 min before fixation. In the remaining cases, post-fixed cells were labeled by incubation with a multiplexed mixture of primary antibodies in HBSS for 60 min at room temperature (293-298 K) to detect immunoreactivity of c-Jun (1:500), phospho-histone H3 (1:100), phospho-histone H2A.x (1:200), p53 (1:400), alpha-tubulin (1:200) and Hoechst 33342 (2 ug/mL). Cells were labeled for multiplexed imaging on two separate plates: a) Hoechst 33342, MitoTracker Red, phospho-histone H3, and alpha-tubulin, and b) Hoechst 33342, phospho-histone H2A.x, and c-Jun. A final rinse with HBSS (50 uL) was performed before analysis. The primary and secondary antibodies for the proteins were phospho-histone H3 (rabbit anti-phospho-histone H3 and FITC-donkey anti-rabbit IgG), phospho-histone H2A.x (mouse anti-phospho-histone H2A.x and FITC-donkey anti-mouse IgG), c-Jun (rabbit anti-phospho-c-Jun and Cy3-donkey anti-rabbit IgG), p53 (sheep anti-p53 and Cy5-donkey anti-sheep IgG), alpha-tubulin (mouse anti-alpha-tubulin and Cy5-donkey anti-mouse IgG). These antibodies are available as the CellCiphr HepG2 assay kit (Millipore).Digital images of each well were captured using a Cellomics ArrayScan VTI (Thermo Scientific Cellomics) (0.8 NA objective, 0.63x optical coupler, and XF-93 filter set) at 20x magnification. The images were acquired using the autofocus feature of the ArrayScan instrument, which entails the following steps. First, the camera focuses on channel 1 (Hoechst 33342), where nuclei are identified. Second, a Z offset of 1 um is used for capturing mitochondria (MitoTracker Red). […]

Row | Compound | outcome | AC50
1 | CO[C@@H]1[C@H](OC(=O)NC(=O)CCl)CC[C@]2(CO2)[C@H]1[C@@]1(C)O[C@@H]1CC=C(C)C | inactive | –
2 | OCCCl | inactive | –
3 | CN(C)c1ccc(C(=O)c2ccc(N(C)C)cc2)cc1 | – | 9.87 µM (active)
4 | Nc1ccc([N+](=O)[O-])cc1 | inactive | –
5 | c1ccc2c(c1)oc1ccccc12 | inactive | –
6 | CCOc1cccc(C2(N3CCN(c4ccccc4)CC3)CCC(C)CC2)c1 (stereo not given) | inactive | –
7 | CC(C)COC(=O)c1ccccc1C(=O)OCC(C)C | inactive | –
8 | Brc1ccc(Oc2ccccc2)cc1 | inactive | –
9 | C[N+](C)(C)CC1CO1 (stereo not given) | inactive | –
10 | CC(C)(C)C(O)(CCc1ccc(Cl)cc1)Cn1cncn1 (stereo not given) | – | 113 µM (active)
11 | C[C@]12C=CC3=C4CCC(=O)C=C4CC[C@H]3[C@@H]1CC[C@@H]2O | inactive | –
12 | O=C1CCCO1 | inactive | –
13 | O=C(Oc1ccc(Br)cc1)N1CCN2CCC1CC2 | inactive | –
14 | Cc1ccc([N+](=O)[O-])cc1 | inactive | –
15 | [O-][Cl+]O | inactive | –
16 | O=C(O)C1C2CCC(O2)C1C(=O)O (stereo not given) | inactive | –
17 | COc1cc(C=O)cc2c1[C@H](COC(N)=O)[C@]1(OC(C)=O)ON2C[C@H]2[C@@H]1N2C(C)=O | inactive | –
18 | CNC(=O)Oc1cccc2c1OC(C)(C)C2 | inactive | –
19 | CC(C)(C)OOC(=O)c1ccccc1 | – | 50 µM (active)
20 | Nc1cc(Cl)cc(C(=O)O)c1Cl | inactive | –

Row | Compound | outcome | AC50
21 | OCCOCCO | inactive | –
22 | Cc1cccc(N)c1N | inactive | –
23 | CN(C)C(=O)Nc1ccc(Cl)cc1 | inactive | –
24 | CCC(C)c1ccc(O)cc1 (stereo not given) | inactive | –
25 | Oc1ccccc1Cl | inactive | –
26 | COC(=O)c1ccccc1N | inactive | –
27 | O=C(Nc1ccccc1)c1ccccc1I | inactive | –
28 | CCCCCCCCCCCCCN1CC(C)OC(C)C1 (stereo not given) | inactive | –
29 | O=[N+]([O-])C(Br)(CO)CO | inactive | –
30 | CC(C)(OOC(C)(C)c1ccccc1)c1ccccc1 | inactive | –
31 | C=CCc1ccc2c(c1)OCO2 | inactive | –
32 | Clc1ccc(C(c2ccc(Cl)cc2)C(Cl)(Cl)Cl)cc1 | inactive | –
33 | ClCCOCCCl | inactive | –
34 | ClC1=C(Cl)[C@]2(Cl)[C@H]3[C@H]([C@@H]4C=C[C@H]3C4)[C@@]1(Cl)C2(Cl)Cl | – | 53.4 µM (active)
35 | OCCCBr | inactive | –
36 | Clc1ccccc1Cl | inactive | –
37 | CC(C)(C)OOC(C)(C)CCC(C)(C)OOC(C)(C)C | inactive | –
38 | CC(C)N(Cc1ccccc1)C(=O)C(C)(C)C | inactive | –
39 | CCN(CC)N=O | inactive | –
40 | CCN(CC)CCO | inactive | –

From PubChem BioAssay (EPA / NIEHS)
